Screening results from PubChem BioAssay.
In the library only some 3.6% were active in any assay of this set; here they are far more common.
mHTT CaM bind: disrupts binding of mutant huntingtin to calmodulin; P42858; AlphaScreen His-mHTT/GST-CaM binding, luminescence; inhibition, % at 15 µM; 190,000 tested, 3.6% active; AID 1671202
Pf apPOL block: Pf-apPOL DNA polymerase inhibition; Recombinant Pf-apPOL, molecular beacon fluorescence, 1.5 h; inhibition, % at 10 µM; 210,000 tested, 0.25% active
Numbers stand for hits; – = inactive; · = no result shown. No stated cut-off is given here; in the data, active means inhibition above about 50%; inactive means the rest.

SMILES | mHTT CaM bind | Pf apPOL block
CCC(=O)N(c1ccccc1)C1CC(C)Nc2ccccc21 (stereo not drawn) | – | –
COc1ccccc1NC(=O)N1CCC(CNS(=O)(=O)c2cc(C)ccc2C)CC1 | – | –
Cc1ccccc1-n1c(=O)n(C2CC2)c(=O)c2c1ncn2Cc1ccccc1F | – | –
Cc1ccc2nc(C(=O)NCCN3CCCCC3)cn2c1 | – | –
COc1ccc(C2C(C#N)=C(N)Oc3n[nH]c(-c4ccccn4)c32)c(OC)c1OC (stereo not drawn) | – | –
c1ccc(C2=NN3C(C2)c2ccccc2OC3c2ccc3c(c2)OCO3)cc1 (stereo not drawn) | – | –
O=c1cc(CO)oc(C(Nc2ccccn2)c2cccc([N+](=O)[O-])c2)c1O (stereo not drawn) | – | –
Cc1cccc(NC(=O)N2CCC3(CC2)Nc2cc(F)ccc2-n2cccc23)c1C | – | –
Cc1cccc(C)c1NC(=O)COc1ccccc1 | – | –
CC1C(=NO)C(C)C(c2ccc(N(C)C)cc2)NC1c1ccc(N(C)C)cc1 (stereo not drawn) | 76.0 | –
O=C(O)C1C2CC3C1C(=O)Oc1ccccc1C1c4sc(=O)[nH]c4SC2C13 (stereo not drawn) | – | –
O=C(O)CCn1c(SCC(=O)Nc2ccc(F)cc2)nc2ccsc2c1=O | – | –
Cc1ccc(-c2ccc(/C=C3\C(=O)NN(c4ccc(F)cc4)C3=O)o2)c([N+](=O)[O-])c1C | – | –
CCOc1ccc(-n2c(SCC(=O)Nc3ccc(C)cc3C)nc3c(c2=O)SCC3)cc1 | – | –
CSc1ccc(C2Nc3ccccc3NC3=C2C(=O)CC(c2ccccc2)C3)cc1 (stereo not drawn) | – | –
CC1=C(C(N)=O)C(c2ccncc2)n2ncnc2N1 (stereo not drawn) | – | –
COCCn1cc2c3c(cccc31)CN(C(=O)Cc1ccccc1C)CC2 | 62.9 | –
COc1cc(C=Nc2ccc(Nc3ccccc3)cc2)c([N+](=O)[O-])cc1OC | 96 | –
CCCCC[C@H](C)N1C[C@@H](COCc2ccccc2)Oc2cc(N3CCC[C@H]3C(N)=O)ccc2S1(=O)=O | 69.4 | –
CCN1c2cc(C)ccc2-n2cccc2C12CCN(C(=O)Cc1cccs1)CC2 | 98 | –
O=C1CC(c2ccccc2)CC2=C1C(c1cccc(F)c1)Nc1ccccc1N2 (stereo not drawn) | – | –
O=C1CC(CNS(=O)(=O)c2cccc(C(F)(F)F)c2)CN1c1ccc(Cl)cc1 (stereo not drawn) | – | –
O=C(CSc1nnc(-c2ccco2)c(-c2ccco2)n1)Nc1nc2ccccc2s1 | – | –
O=C(NC(Nc1ccc(Cl)cc1Cl)C(Cl)(Cl)Cl)c1ccco1 (stereo not drawn) | 51 | –
CCOc1ccccc1N1CCN(C(=O)CC)CC1 | – | –
SMILES | mHTT CaM bind | Pf apPOL block
CCc1ccc(Nc2ncnc3c2nc2n3CCCC2)cc1 | – | –
COC(=O)C(C)Oc1ccc2c(c1)OC(=Cc1cc(OC)c(OC)cc1OC)C2=O (stereo not drawn) | – | –
COc1ccc(Nc2nnc(-c3ccc(C(=O)NCCO)cc3)c3ccccc23)cc1 | – | –
CCOc1cccc(C2CC(c3cccc(OC)c3)=NC3(CCN(C)CC3)N2)c1O (stereo not drawn) | – | –
O=C(O)Cn1c2ccccc2c2nnc(SCC(=O)Nc3cccc(Br)c3)nc21 | – | –
COc1ccc(OC)c(/C=C2\C(=O)Nc3ccc(Br)cc32)c1 | 54 | –
CC[C@@H]1C(c2cccc(Cl)c2)=NN(c2ccc(Br)cc2)[C@H]1C(=O)N1CCOC1=O | 95.1 | –
CC1(C)CC(=O)C2=C(C1)Nc1ncnn1C2c1ccccc1 (stereo not drawn) | – | –
CCn1ccc2sc(C)c(C(=O)N3CCC(Cc4ccccc4)CC3)c2c1=O | 80 | –
Cc1nc2cc3c(cc2[nH]1)OCCO3 | – | –
COc1cccc(/C=C2\C(=O)NN(c3cccc(C(F)(F)F)c3)C2=O)c1 | 85.0 | –
CCC(C)Nc1nc(C)nc2c1c(C)nn2-c1ccccc1 (stereo not drawn) | 99 | –
O=C(CC(c1ccccc1)c1ccccc1)N1CCN(c2cccc(Cl)c2)CC1 | 84 | –
CC(C)C(=O)NC(c1ccco1)c1cc(Cl)c2cccnc2c1O (stereo not drawn) | – | –
Oc1cccc2ccc(/C=C/c3ccc(F)cc3)nc12 | – | –
CCCCC[C@H]1CN(Cc2ccc(OC)cc2)C(=O)[C@@H]1CC(=O)NCc1ccccc1 | 53.6 | –
Cc1ccc(NC(=O)Nc2ccc3nnc(C)n3c2)cc1F | – | –
CC(C)c1noc(C2CCCCN2CC(=O)Nc2ccccn2)n1 (stereo not drawn) | – | –
CCc1cc(C(=O)N2CCN(c3cc(C)ccc3C)CC2)nc2ccnn12 | 54.1 | –
COc1cc(NC(=O)Nc2nc3c(OC)ccc(C)c3s2)cc(OC)c1OC | – | –
O=C1c2ccccc2-c2c1cccc2C(=O)N1CCN(c2ccc(Cl)cc2)CC1 | 100 | –
O=C(C[n+]1cccc(/C=N/O)c1)NCc1ccccc1 | – | –
O=C1C(=O)N(C(c2ccccc2)c2ccccc2)c2ccccc21 | 92 | –
CN(C)c1ccc(-c2ccc3oc(C4CCCN4C(=O)C4CC4)nc3c2)cc1 (stereo not drawn) | 89 | –
CC(C)(C)NS(=O)(=O)c1ccc(NC(=O)c2ccco2)cc1 | – | –
SMILES | mHTT CaM bind | Pf apPOL block
O=C(CN1C(=O)C(c2ccc(F)cc2)=NC12CCCCC2)Nc1ccc(F)cc1 | – | –
O=c1sc2ccccc2c(Nc2ccc([N+](=O)[O-])cc2)c1[N+](=O)[O-] | – | ·
Cc1ccc(NC(=O)N2CCC3(CC2)Nc2cc(F)ccc2-n2cccc23)cc1F | 86 | –
Cc1cc(S(=O)(=O)N2CCCCC2c2nncn2C)ccc1F (stereo not drawn) | – | –
Cc1ccc(SC[C@H](Cc2ccccc2)N2CC[C@@H](C)CCC2=O)cc1 | – | –
COc1ccccc1NC1=CC(=NS(=O)(=O)c2cccs2)c2ccccc2C1=O | 91.0 | –
C=CCCCC(=O)Nc1ccccc1Br | – | 67
O=C1Nc2ccc(Br)cc2/C1=C/c1ccc(Cl)cc1Cl | 52 | –
Cc1ccc(C(=O)N2CCN(c3nc(CN4CCCCC4)cs3)CC2)cc1 | – | –
CCCCC[C@@H](C)N1C[C@H](COCc2ccccc2)Oc2cc(N3CC[C@H](N(C)C)C3)ccc2S1(=O)=O | 100.1 | –
COc1ccccc1CNC(=O)C1c2ccccc2C(=O)N(C)C1c1ccc(OC)c(OC)c1 (stereo not drawn) | – | –
CCc1noc(COC2CCCN(S(=O)(=O)c3cccs3)C2)n1 (stereo not drawn) | – | –
CC1=Nc2ccccc2C1=Cc1c(O)n(-c2cccc(Br)c2)c(=O)[nH]c1=O | 96 | –
Cc1ccc2c(c1)c1c3n2CCN(C=O)C3CCC1 (stereo not drawn) | – | –
Cc1ccc(-n2ccnc(NC(=O)c3cccc(F)c3)c2=O)cc1C | – | –
Cc1cccc(C(=O)Nc2ccc(N3CCN(c4ccccc4)C3=O)nc2)c1 | – | –
CCCc1cc2c(=O)c(-c3ccc4c(c3)OCO4)c(C)oc2cc1OC(C)=O | – | –
CCCC[C@H]1[C@@H]2C[C@H]([C@H]3CCCCN31)[C@H](OC(=O)Nc1ccc(C(F)(F)F)cc1)C2 | – | –
CCc1[nH]nc(-c2ccccc2)c1NC(=O)CC1CCCC1 | 97.9 | 72.4
O=C(Nc1ccc(Br)c(C(F)(F)F)c1)C1COc2ccccc2O1 (stereo not drawn) | · | –
C=C(C)Cn1c(C(=O)NCC2CCCO2)cc2sc(C)cc21 (stereo not drawn) | – | –
CCc1nc2c(c3nn(CC)c(=O)n13)CCC2 | – | –
Cc1nc2c(C(=O)NC3CCCCC3)cnn2c(C)c1Cc1cccc(Br)c1 | – | –
NC(=O)c1cc(Br)cc2c3c([nH]c12)CCCC3 | 62 | –
COc1cc(/C=C2/C(=O)N(c3ccc(Cl)c(Cl)c3)N=C2C)ccc1OCC(=O)O | 51 | –
CC(=O)N1CCc2[nH]c3ccc(C(=O)NCc4ccc(N5CCOCC5)cc4)cc3c2C1 | 56 | –
Cc1ccc([C@H]2C[C@H](O)[C@@H](n3cc(C4CC4)nn3)CN2CC2CCCCC2)cc1 | 86 | –
